# Pf Dd2 growth: qHTS Primary assay for Inhibitors of Plasmodium falciparum Dd2 growth in vitro | P. falciparum Dd2 growth, SYBR Green, 72 h | Potency, µM (doses to about 28.9 µM), hits mostly inhibitors | 4.3% of 120,000 active | AID 1347417, 2020; active means well fitted inhibition curve with a large enough effect; further: nearly all actives have a fitted effect of over 65% in size
#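 Infected erythrocytes (Dd2, 0.3% parasitemia, 2.5% hematocrit final) are added to compound in RPMI-1640/Albumax II medium, grown 72 h at 37C in low oxygen, then lysed with saponin/Triton-X containing SYBR Green and read by fluorescence.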
# Hits are given with their value; i = inactive; [ ] = another dose, or the depositor's remark. This excerpt belongs to a sample that is enriched for hits.
SMILES,Pf Dd2 growth
COC[C@@H]1CCCN1Cc1cc2ccc(C)cc2nc1-c1ccc(OC)cc1,14µM
COc1ccc(-c2noc([C@@H]3CCCN3C3CCCCC3)n2)cn1,i
COc1ccc(Cc2nc3nccc(-c4ccccn4)n3n2)cc1,i
CC1CCCN(Cc2c(O)ccc3c(=O)c(-c4ccc(Cl)cc4)c(C(F)(F)F)oc23)C1 (centres undefined),0.71µM
Cc1noc(C)c1C(=O)N1Cc2ccccc2CC2(CCCN(C)C2)C1 (centres undefined),i
CNC(=O)[C@@H]1C[C@H](Oc2ccccc2)CN1C(=O)c1ccc(Cn2nc(C)cc2C)o1,i
Cc1cnc(-c2ccncc2)n1CCNC(=O)CCC1CCCC1,i
CC(C)N1C(=O)C2(CCCC2)C1C(=O)N(C)Cc1cccnc1 (centres undefined),i
CCCN1CCC2(CCN(C(=O)OC)CC2)Oc2ccccc21,i
NC(=O)C1CCN(c2ncncc2-c2nc(-c3ccccc3)no2)CC1,i
CCOC(=O)c1c(NC(=O)C(C)Sc2cn(CCNC(=O)c3c(F)cccc3F)c3ccccc23)sc2c1CCC2 (centres undefined),7.9µM
COCCN1Cc2[nH]nc(-c3ccccc3)c2CC1=O,i
COc1ccc(C(=O)N2CCCCCCNC(=O)CC2)cc1,i
c1coc(-c2nc3ccccn3c2Nc2ccc3c(c2)OCCO3)c1,i
CCOCCCn1c(=N)c(S(=O)(=O)c2ccc(C)cc2)cc2c(=O)n3cccc(C)c3nc21,i
O=C(CCC1CCN(C(=O)c2cc(C3CC3)[nH]n2)CC1)N1CCC(Cc2ccccc2)CC1,i
Cc1ccc2oc(-c3ccc(C)c(NC(=O)c4ccc(N5CCC(C)CC5)c([N+](=O)[O-])c4)c3)nc2c1,i
O=C(NC1CCc2n[nH]c(=O)n2CC1)c1ccc2ccccc2n1 (centres undefined),i
O=C(c1ccc2c(c1)N(Cc1ccccc1F)C(=O)c1ccccc1S2(=O)=O)N1CCCC1,i
Cc1cc(C)c2nonc2c1S(=O)(=O)N1C[C@@H](N(C)C)[C@H](C(C)C)C1,11µM
C#CCNC(=O)[C@H]1C[C@@H](O)[C@H](O)[C@@H]2N=C(Nc3cccc(C(F)(F)F)c3)S[C@@H]21,i
O=C(NCc1nc(-c2ccncc2)n[nH]1)C1CCCN(C2CCCC2)C1 (centres undefined),i
O=C(NC[C@H]1OC[C@@H](NC2CCCC2)[C@@H]1O)Nc1ccccc1,i
O=C1CN(Cc2ccc(-c3ccsc3)cc2)CCN1c1cc(Cl)ncn1,i
COc1ccc(-c2nc3c(c(SCc4ccc(Br)cc4)n2)Cc2c(CO)cnc(C)c2O3)cc1,1.1µM
SMILES,Pf Dd2 growth
CN1C(=O)c2ccccc2CC12CN(C(=O)c1ccc(Cl)cc1)C2,i
CCN1C(=O)COC[C@@H]1[C@H](O)c1ccc(NC(=O)COc2ccccc2)cc1,i
COc1ccc(F)cc1CN1CCc2[nH]cnc2C1c1cccc(C#N)c1 (centres undefined),5.62µM
CCc1cc(=O)n(CC(=O)Nc2ccc(F)c(Cl)c2)c(N2CCOCC2)n1,i
CC(=O)c1ccc(NC(=O)O[C@@H]2CO[C@H]3[C@@H]2OC[C@@H]3NC(=O)c2ccccc2)cc1,i
CC1=C[C@@H](CNCCN(C)C)[C@H](C(C)C)C[C@H]1Cc1nnc(-c2ccc(C)cc2)o1,2.24µM
COCCNc1ncnc2c1c(-c1ccccc1)cn2-c1cccc(Cl)c1,i
CNC(=O)c1ccc2c(c1)N=C(C)c1cc(C)ccc1S2,i
COc1cc(OC)c(NC(c2nnc(-c3ccccc3)o2)c2ccc(F)cc2Cl)cc1Cl (centres undefined),6.31µM
COc1ccc(OC)c(S(=O)(=O)N2CCCCCCN(C)C(=O)CC2)c1,i
Cc1cnc(CCNC(=O)Nc2ccc3c(c2)OCCO3)n1Cc1ccc(F)cc1,i
CC(O)CCNS(=O)(=O)c1ccc2c(c1)CN(C(=O)c1ccon1)CC2 (centres undefined),i
CC(C)CN(C1CCOCC1)C1CN(S(=O)(=O)c2ccc(F)cc2)C1,i
COCCOC1CN(C2CCN(S(=O)(=O)c3ccccc3)CC2)C12CCCCC2 (centres undefined),i
CCC(CC)C(=O)N1CCC(Oc2nccnc2N(C)C)C1 (centres undefined),i
COc1ccc([C@H]2C[C@@H](O)[C@@H](O)[C@@H]2NCc2cnc3ccccc3c2)cc1,i
CC1CCC2(CC1)NC(=O)N(CC(=O)Nc1cccc(C(F)(F)F)c1)C2=O (centres undefined),i
COCCn1c(SCC(=O)c2ccc(C)cc2C)nc2cc(C(=O)NC3CCCC3)ccc2c1=O,i
Cc1ccccc1CC(=O)NC1CCN(c2cc(-c3ccccc3)[nH]n2)C1 (centres undefined),i
Cc1ccc(C(=O)N2CCC3(CC2)CCN(Cc2cccs2)c2ccccc2O3)cc1,i
O=C(N1CCN(Cc2ccc(Cl)c(Cl)c2)CC1)C12CNCC1CNC2 (centres undefined),i
COCCNC(=O)[C@H]1C[C@H](Oc2ccccc2)CN1C(=O)NCc1ccc(F)cc1,i
